# Data as given in PubChem BioAssay (NCATS).
# Inconclusive results are not listed. Where a call stands in place of a potency, no number is given. The source made the active and inactive calls. The call rests on the fitted dose curve; in most records, active means well fitted curve in the direction sought with a large enough effect; inconclusive means small, poorly fitted or top-dose-only effect, or another doubt; inactive means no such curve, though single readings can be large; an effect the other way counts as inactive or inconclusive.
# Experiments:
# [1] = target: Voltage-gated inwardly rectifying potassium channel KCNH2 (Homo sapiens) (UniProt Q12809); assay: qHTS Assay for Small Molecule Inhibitors of the Human hERG Channel Activity (AID 588834);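 further: lower thallium flux fluorescence means stronger hERG block; nearly all actives have a fitted effect of over 50% in size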; further: potency means the concentration at half of the fitted maximal effect
# Chain of Voltage-gated inwardly rectifying potassium channel KCNH2 (Homo sapiens) (Q12809 whole entry, looked up): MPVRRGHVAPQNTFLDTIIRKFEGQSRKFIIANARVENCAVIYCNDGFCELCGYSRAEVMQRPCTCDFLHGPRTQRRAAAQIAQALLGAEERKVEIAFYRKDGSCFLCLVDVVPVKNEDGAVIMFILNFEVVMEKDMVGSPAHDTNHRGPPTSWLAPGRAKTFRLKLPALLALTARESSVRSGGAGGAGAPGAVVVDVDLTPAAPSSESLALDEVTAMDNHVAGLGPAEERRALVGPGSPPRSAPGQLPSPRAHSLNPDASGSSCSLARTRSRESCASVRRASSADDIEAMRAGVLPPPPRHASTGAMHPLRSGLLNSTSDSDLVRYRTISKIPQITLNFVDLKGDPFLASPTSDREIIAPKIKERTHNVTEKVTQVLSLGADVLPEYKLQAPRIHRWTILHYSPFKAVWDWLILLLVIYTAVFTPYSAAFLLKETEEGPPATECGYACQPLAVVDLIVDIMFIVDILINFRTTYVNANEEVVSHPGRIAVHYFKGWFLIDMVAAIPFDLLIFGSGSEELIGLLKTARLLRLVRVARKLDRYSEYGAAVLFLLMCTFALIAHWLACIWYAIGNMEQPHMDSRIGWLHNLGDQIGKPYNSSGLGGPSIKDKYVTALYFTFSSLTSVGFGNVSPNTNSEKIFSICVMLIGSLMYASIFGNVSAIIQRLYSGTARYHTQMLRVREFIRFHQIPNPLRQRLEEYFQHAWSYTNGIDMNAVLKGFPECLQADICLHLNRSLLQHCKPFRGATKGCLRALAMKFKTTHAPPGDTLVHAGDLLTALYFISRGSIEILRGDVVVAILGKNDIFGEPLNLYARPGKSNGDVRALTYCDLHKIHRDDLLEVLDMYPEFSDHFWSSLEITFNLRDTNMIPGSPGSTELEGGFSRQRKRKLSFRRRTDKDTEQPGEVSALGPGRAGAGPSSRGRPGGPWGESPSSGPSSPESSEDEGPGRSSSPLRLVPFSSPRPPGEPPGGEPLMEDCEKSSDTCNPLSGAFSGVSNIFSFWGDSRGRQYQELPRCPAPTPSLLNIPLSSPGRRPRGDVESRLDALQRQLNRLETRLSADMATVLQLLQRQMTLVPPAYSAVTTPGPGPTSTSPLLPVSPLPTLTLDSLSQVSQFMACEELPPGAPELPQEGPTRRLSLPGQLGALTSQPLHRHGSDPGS
# Summary of the method: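 Homogeneous FluxOR thallium flux assay using hERG-expressing U2OS cells (BacMam). Compound treatment about 10 minutes preceded stimulation; reduced fluorescence taken as channel block.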
# [2] = target: Luciferin 4-monooxygenase (Photinus pyralis) (UniProt P08659); assay: Biochemical firefly luciferase enzyme assay for NPC (AID 624030); further: nearly all actives have a fitted effect of over 70% in size; further: potency means the concentration at half of the fitted maximal effect
# Chain of Luciferin 4-monooxygenase (Photinus pyralis) (P08659 whole entry, looked up): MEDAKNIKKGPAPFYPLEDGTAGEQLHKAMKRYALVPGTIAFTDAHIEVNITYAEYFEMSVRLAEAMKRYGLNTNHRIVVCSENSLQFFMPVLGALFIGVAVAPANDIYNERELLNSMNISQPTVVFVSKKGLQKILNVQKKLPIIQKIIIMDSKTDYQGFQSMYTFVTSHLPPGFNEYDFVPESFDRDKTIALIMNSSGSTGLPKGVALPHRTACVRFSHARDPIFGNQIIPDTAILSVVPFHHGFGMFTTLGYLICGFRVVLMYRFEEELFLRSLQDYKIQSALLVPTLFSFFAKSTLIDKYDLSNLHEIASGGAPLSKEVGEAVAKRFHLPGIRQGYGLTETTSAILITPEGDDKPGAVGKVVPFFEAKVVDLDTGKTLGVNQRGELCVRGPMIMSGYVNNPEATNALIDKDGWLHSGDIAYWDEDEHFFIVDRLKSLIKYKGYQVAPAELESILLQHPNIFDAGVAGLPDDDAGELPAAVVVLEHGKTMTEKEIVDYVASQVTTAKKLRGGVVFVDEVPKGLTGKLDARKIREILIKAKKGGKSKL
# Summary of the method: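 Purified P. pyralis luciferase at 10 nM in 50 mM Tris Acetate (final), luminescence read within 5 minutes of enzyme addition to compounds. Activity normalised to PTC124 versus DMSO; concentration-response curves classed by r2, magnitude and activity.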
# [3] = S16 Schwann cell viability assay (CellTiter-Glo assay) (AID 624031);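 further: cellular ATP luminescence as a viability measure; series mostly up to about 58 µM; nearly all actives have a fitted effect of over 70% in size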
# Summary of the method: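 Luminescent ATP read-out (CellTiter-Glo) after 24 h compound exposure of native S16 rat Schwann cells at 37 °C. Signals were normalized between cell-free wells and DMSO-treated cells, set as 0% activity.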
SMILES,Potency [1],Potency [2],outcome [3]
COC(=O)c1cccnc1,inactive,inactive,
CC(C)CCCC(C)CCCC(C)CCCCC(C)CCCC(C)CCCC(C)C (centres undefined),inactive,inactive,
C/C=C1\[C@H]2C=C(C)C[C@]1(N)c1ccc(=O)[nH]c1C2,inactive,,
Cc1c(NC(C)C)c(=O)n(-c2ccccc2)n1C,inactive,inactive,
O=C(NCN1CCOCC1)c1cnccn1,inactive,inactive,
COCC(=O)Nc1c(I)c(C(=O)NCC(O)CO)c(I)c(C(=O)N(C)CC(O)CO)c1I (centres undefined),inactive,,
NC(=O)N[C@@H](CCC(=O)O)C(=O)O,inactive,,
Nc1ccc(C(=O)Oc2ccccc2)c(O)c1,inactive,6.42 µM (active),
CC[N+](C)(CC)CCOC(=O)C1c2ccccc2Oc2ccccc21,inactive,inactive,
O=C(O)Cn1c(C(=O)Nc2nc(-c3ccccc3Cl)cs2)cc2ccccc21,inactive,12.8 µM (active),
CCOC(=O)c1cccnc1,inactive,inactive,
Cc1c(C)c2c(c(C)c1OC(=O)c1cccnc1)CC[C@@](C)(CCC[C@H](C)CCC[C@H](C)CCCC(C)C)O2,inactive,inactive,
CN1C(C)(C)CCCC1(C)C,inactive,inactive,
CN1CCCN=C1COC(=O)C(O)(c1ccccc1)C1CCCCC1 (centres undefined),2.82 µM (active),inactive,
O=C(O)CCCc1ccccc1,inactive,inactive,
NNC(=O)CP(=O)(c1ccccc1)c1ccccc1,inactive,inactive,

SMILES,Potency [1],Potency [2],outcome [3]
CN(C/C=C/C#CC(C)(C)C)Cc1cccc2ccccc12,12.6 µM (active),inactive,inactive
O=C(O)c1ccccc1C(=O)Nc1ccc(S(=O)(=O)Nc2nccs2)cc1,inactive,inactive,inactive
NCc1ccc(S(N)(=O)=O)cc1,inactive,inactive,inactive
O=c1[nH]c(=O)c2ccccc2o1,inactive,inactive,inactive
O=C(O)c1ccccc1OP(=O)(O)O,inactive,inactive,inactive
Cc1ncc(CO)c(CN)c1O,inactive,inactive,inactive
CC(C(=O)O)c1ccc2c(c1)Cc1cccnc1O2 (centres undefined),inactive,inactive,inactive
COc1ccc(C(=O)NCc2ccc(OCCN(C)C)cc2)cc1OC,inactive,inactive,inactive
O=C(O)Cc1cn(-c2ccccc2)nc1-c1ccc(Cl)cc1,inactive,inactive,inactive
CCCOC(=O)c1ccc(N)cc1,inactive,inactive,inactive
CC(=O)N[C@@H](Cc1ccc(O)cc1)C(=O)O,inactive,inactive,inactive
CC(O)CCCCn1c(=O)c2c(ncn2C)n(C)c1=O (centres undefined),inactive,inactive,inactive
COC(=O)c1ccccc1C(=O)c1ccc(OCCN2CCCCC2)cc1,inactive,inactive,inactive
CCCNC(C)(C)COC(=O)c1ccccc1,inactive,inactive,inactive
O=C(O)CCC(=O)O,inactive,inactive,inactive
